# Test results as given in PubChem BioAssay (NCI).
# The panel holds about 83,000 compounds, 20% with a hit somewhere; the sample as a whole holds those more often.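 Growth was measured after 48 h exposure to one concentration of compound in 96-well plates. Values under 10 count as active.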 Values without a mark were called inactive. Calls of active or inactive are those of the source.
# Test system: HL-60(TB) leukemia
# Experiment: NCI-60 one-dose screen, 48 h (100 = growth as untreated, 0 = no growth, -100 = all killed)
# Conditions: 10 µM unless noted
row,SMILES,growth
1,CCn1c(Cc2ccccc2Nc2c(Cl)cccc2Cl)nnc1SCC(=O)Nc1cccc(OC)c1,53.6%
2,O=C(NC1CCCCC1)C(c1cccs1)N(CCc1ccccc1)C(=O)c1ccco1 (configuration not stated),100%
3,Cc1c(CN2CCN(C(=O)[C@H](C)O)CC2)sc2c(N3CCOCC3)nc(-c3cnc(N)nc3)nc12,-7.28% (active)
4,CC(C)C[C@H](NC(=O)Cn1ccc2ccccc2c1=O)B(O)O,27.9%
5,Cc1ccc(C)c(COc2cc(NC(=O)c3ccc4c(c3)OCO4)ccc2N(C)S(C)(=O)=O)c1,-5.51% (active)
6,COc1ccc2c(c1)OC1=C(C(=O)OC1)C2c1cc(OC)c(OC)c(OC)c1 (configuration not stated),5.99% (active)
7,Cc1ccc(S(=O)(=O)c2ccccc2)cc1,12.8%
8,Cc1ncc(C(=O)Nc2ccc(CN3CCN(C)CC3)c(C(F)(F)F)c2)cc1C#Cc1ccc(N)nc1,17.6%
9,NC(=S)Nc1ccc2c(c1)Cc1ccccc1-2,77.4%
10,N#CCc1cccc2ccccc12,90.6%
11,CC(=O)c1cc(C(=O)c2ccc3c(c2)Sc2ccccc2N3)c2c(C)cccn12,-4.53% (active)
12,CN1CCN(c2cnc(C(=O)Nc3cc(F)cc4cccnc34)cn2)CC1,6.72% (active)
